The assay relates to TYKNU. As to the kind of experiment: fractional viability relative to vehicle; TYKNU is a high-grade serous ovarian cancer line; higher = less growth inhibition. Particulars: 72 h, genotype: OPA1 knockout (sgOPA1 #2). The gist of the method:
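Drug treatment lasted 72 h, with cells grown at 37 °C in 5% CO2 in RPMI 1640 supplemented with 10% FBS. Beforehand, TYKNU control cells or their lentiCRISPRv2 knockout derivatives had been seeded at 500 cells per well into drug-stamped 384-well plates carrying a ~2100-compound library at 2 or 10 μM, in duplicate. Viability came from Cell Titer Glo luminescence, with averaged duplicate treatment wells normalised to duplicate control wells in the same plate position.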

Where a name gives a salt, the structure may show the parent alone. Whole data set: some 2,000 compounds, median “fractional viability relative to vehicle” near 0.92, cut for the lowest 2% near 0.11. The sample holds the lowest values, similar compounds and a random draw of the others, so the mix is not that of the screen.

Consider `COc1cccc2c1C(=O)c1c(O)c3c(c(O)c1C2=O)C[C@@](O)(C(=O)CO)C[C@@H]3O[C@H]1C[C@H](N)[C@H](O)[C@H](C)O1` [Doxorubicin (Adriamycin)], for which the fractional viability by setting is: (2uM) 0.738; (10uM) 0.726.

For the compound `C=CC[N+]1([C@H]2C[C@H]3[C@@H]4CC[C@H]5C[C@H](O)[C@@H](N6CCOCC6)C[C@]5(C)[C@H]4CC[C@]3(C)[C@H]2OC(C)=O)CCCC1` [Rocuronium Bromide], the fractional viability by setting is: (2uM) 1.16; (10uM) 1.11.

Take `COCC[n+]1c2c(n(Cc3cnccn3)c1C)C(=O)c1ccccc1C2=O` [YM155 (Sepantronium Bromide)]: the fractional viability was 0.06 (2uM) and 0.0555 (10uM).

As for `O=[N+]([O-])c1ccc(Nc2nc(N3CCOCC3)nc(N3CCOCC3)n2)cc1`, the fractional viability came to 0.893 (2uM) and 0.934 (10uM).

As for `COc1cc2c(Oc3ccc4[nH]c(C)cc4c3F)ncnc2cc1OCCCN1CCCC1` [Cediranib (AZD2171)], the fractional viability reads like this: (2uM) 1.1; (10uM) 0.181.

As to `CC(=O)c1cc2c(o1)C(=O)c1ccccc1C2=O` [Napabucasin], the fractional viability runs as follows: (2uM) 0.0542; (10uM) 0.0318.

Consider `CCN(CC)CCN(Cc1ccc(-c2ccc(C(F)(F)F)cc2)cc1)C(=O)Cn1c(SCc2ccc(F)cc2)nc(=O)c2c1CCC2`, for which the fractional viability is, setting by setting: (2uM) 0.76; (10uM) 0.0367.

In the case of `CCCCC(C=O)NC(=O)C(CC(C)C)NC(=O)C(CC(C)C)NC(C)=O` (stereo not given), the fractional viability reads like this: (2uM) 0.8; (10uM) 0.939.

As to `Cc1ccc(NC(=O)Nc2cc(C(F)(F)F)ccc2F)cc1Nc1ccc2c(c1)NC(=O)/C2=C\c1ccc[nH]1`, the fractional viability runs as follows: (2uM) 0.83; (10uM) 0.932.

Turning to `CNS(=O)(=O)Nc1nccc(Cc2c(C)c3ccc(Oc4ncccn4)cc3oc2=O)c1F`, the fractional viability turned out to be 0.508 (2uM) and 0.376 (10uM).

Take `C#CC[C@H](c1nc2cc(Cl)ccc2c(=O)n1Nc1ccccc1)N(CCCN)C(=O)c1cccc(Cl)c1F`: the fractional viability by setting is: (2uM) 0.562; (10uM) 0.0443.

With `CCS(=O)(=O)Nc1ccc2c(c1)/C(=C(/Nc1ccc(CN3CCCCC3)cc1)c1ccccc1)C(=O)N2` [Hesperadin], the fractional viability amounted to 0.544 (2uM) and 0.113 (10uM).

With `c1cc(-c2cnn3cc(-c4ccc(N5CCNCC5)cc4)cnc23)c2cccnc2c1`, the fractional viability by setting is: (2uM) 0.104; (10uM) 0.0761.

Consider `C=C1/C(=C\C=C2/CCC[C@]3(C)[C@@H]([C@H](C)CCCC(C)(C)O)CC[C@@H]23)C[C@@H](O)C[C@@H]1O` [Calcitriol], for which the fractional viability is 0.965 (2uM) and 0.937 (10uM).

`COc1ccc(CCc2nc3cc(-c4c(C)noc4C)ccc3n2C[C@H](C)N2CCOCC2)cc1Cl` had a fractional viability (2uM) of 0.813 and a fractional viability (10uM) of 0.639.

`CCOC(=O)c1[nH]c2cc(Cl)ccc2c1C(C(=O)NC(C)(C)C)N(C=O)Cc1ccc(Cl)cc1` (stereo not given): the fractional viability runs as follows: (2uM) 0.864; (10uM) 0.464.

With `COc1nccc(-c2c(-c3ccc(F)cc3)ncn2C2CCC(O)CC2)n1` (stereo not given), the fractional viability is, setting by setting: (2uM) 0.999; (10uM) 0.786.

In the case of `COc1cc2c(cc1OC)CC(=O)N(CCCN(C)C[C@H]1Cc3cc(OC)c(OC)cc31)CC2` [Ivabradine HCl], the fractional viability reads like this: (2uM) 1.02; (10uM) 0.967.

On to `CN1CCCN(C(=O)c2cccc(-c3ccc(/C=C4/C(=O)Nc5ccc(Cl)cc54)o3)c2)CC1`, for which the fractional viability reads like this: (2uM) 0.132; (10uM) 0.0251.

Take `C[C@H](Nc1ncnc2[nH]cnc12)c1cc2ccc(F)cc2nc1-c1ccccn1`: the fractional viability reads like this: (2uM) 0.879; (10uM) 0.836.

As for `CC[C@@]1(O)C(=O)OCc2c1cc1n(c2=O)Cc2cc3cc(O)ccc3nc2-1` [(S)-10-Hydroxycamptothecin], the fractional viability (2uM) was 0.179 and the fractional viability (10uM) was 0.157.

With `CCC[C@H](NC(=O)/C(C#N)=C/c1cccc(Br)n1)c1ccccc1` [Degrasyn (WP1130)], the fractional viability is, setting by setting: (2uM) 0.343; (10uM) 0.0765.

In the case of `c1ccc2c(CCNc3ccc(Nc4ccncc4)cc3)c[nH]c2c1`, the fractional viability was 0.485 (2uM) and 0.15 (10uM).

In the case of `CNC(=O)c1ccccc1Nc1nc(Nc2ccc(N3CCOCC3)cc2OC)ncc1Cl`, the fractional viability is, setting by setting: (2uM) 0.987; (10uM) 0.532.

Turning to `COc1cc2ncnc(Sc3nnc(C)s3)c2cc1OC`, the fractional viability is 0.789 (2uM) and 0.16 (10uM).

`CCn1c(=O)c(-c2ccc(-c3cncs3)cc2Cl)cc2cnc(Nc3ccc(N4CCN(C)CC4)cc3)nc21`: the fractional viability (2uM) was found to be 0.914 and the fractional viability (10uM) came to 0.64.

Consider `CCOC(=O)N[C@@H]1CC[C@@H]2[C@@H](C1)C[C@H]1C(=O)O[C@H](C)[C@H]1[C@H]2/C=C/c1ccc(-c2cccc(F)c2)cn1` [Vorapaxar], for which the fractional viability is, setting by setting: (2uM) 0.913; (10uM) 1.06.

`CC(=O)Nc1ccc(C(=O)Nc2ccccc2N)cc1` [CI994 (Tacedinaline)] came in with a fractional viability (2uM) of 0.755 and a fractional viability (10uM) of 0.434.

In the case of `CCOc1cc(C(C)(C)C)ccc1C1=N[C@@](C)(c2ccc(Cl)cc2)[C@@](C)(c2ccc(Cl)cc2)N1C(=O)N1CCN(CCCS(C)(=O)=O)CC1`, the fractional viability runs as follows: (2uM) 0.49; (10uM) 0.469.

`CN(NC(=O)CC(=O)NN(C)C(=S)c1ccccc1)C(=S)c1ccccc1` [Elesclomol (STA-4783)] displayed a fractional viability (2uM) of 0.0864 and a fractional viability (10uM) of 0.107.

For the compound `CC(=O)Nc1cccc2c1c(Sc1ccc(Cl)cc1)c(C)n2CC(=O)O`, the fractional viability is, setting by setting: (2uM) 0.976; (10uM) 0.913.

The compound `CCCCN1CCCC[C@H]1C(=O)Nc1c(C)cccc1C` [Levobupivacaine HCl] gave a fractional viability (2uM) of 1.06 and a fractional viability (10uM) of 0.949.

For `Cc1cc(C)nc(SCC(=O)Nc2ncc(Cc3cccc4ccccc34)s2)n1`, the fractional viability is 0.904 (2uM) and 0.931 (10uM).

Regarding `Cc1ccc(C(=O)Nc2ccc(CN3CCN(C)CC3)c(C(F)(F)F)c2)cc1C#Cc1cnc2cccnn12`, the fractional viability (2uM) amounted to 0.67 and the fractional viability (10uM) was 0.106.

As to `NC(=O)c1ccc(N(C(N)=O)c2c(F)cccc2F)nc1-c1ccc(F)cc1F`, the fractional viability amounted to 1.19 (2uM) and 1.05 (10uM).
